Gal4-VP16 FLuc = VP16 counterscreen qHTS for inhibitors of ROR gamma transcriptional activity. Drosophila S2 Gal4-VP16 UAS-luciferase, luminescence, 20 h. 3.5% of 310,000 active. Potency, µM (highest dose often 53.6 µM), hits mostly inhibitors;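 note: Gal4-VP16 expression switched on by copper sulfate through the metallothionein promoter; nearly all actives have a fitted effect of over 50% in size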
ELG1 DNA repair = qHTS screen for small molecules that inhibit ELG1-dependent DNA repair in human embryonic kidney (HEK293T) cells expressing luciferase-tagged ELG1; HEK293T ELG1-luciferase reporter, luminescence, 16 h; DNA damage induced by 5-fluorouridine; Potency, µM (highest dose often 46.1 µM), most hits filed as inhibitors; 2.3% of 330,000 active; AID 504467, 2011; note: nearly all actives have a fitted effect of over 55% in size
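In this reporter screen, reduction of luminescence relative to DMSO vehicle indicated activity. Compounds and 5-fluorouridine were added together to 2,000 cells per well, incubated for 16 hr at 37 °C, then developed with ONE-Glo.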
RORgamma inh = qHTS for inhibitors of ROR gamma transcriptional activity. Drosophila S2 Gal4-RORgamma UAS-luciferase reporter, 20 h. Potency, µM (titrated, usually from 53.6 µM), usual class: inhibitors. 5.4% of 310,000 active. AID 2551, 2010; note: nearly all actives have a fitted effect of over 60% in size
Target sequence (P51450 whole entry, looked up, the tested form may be a part): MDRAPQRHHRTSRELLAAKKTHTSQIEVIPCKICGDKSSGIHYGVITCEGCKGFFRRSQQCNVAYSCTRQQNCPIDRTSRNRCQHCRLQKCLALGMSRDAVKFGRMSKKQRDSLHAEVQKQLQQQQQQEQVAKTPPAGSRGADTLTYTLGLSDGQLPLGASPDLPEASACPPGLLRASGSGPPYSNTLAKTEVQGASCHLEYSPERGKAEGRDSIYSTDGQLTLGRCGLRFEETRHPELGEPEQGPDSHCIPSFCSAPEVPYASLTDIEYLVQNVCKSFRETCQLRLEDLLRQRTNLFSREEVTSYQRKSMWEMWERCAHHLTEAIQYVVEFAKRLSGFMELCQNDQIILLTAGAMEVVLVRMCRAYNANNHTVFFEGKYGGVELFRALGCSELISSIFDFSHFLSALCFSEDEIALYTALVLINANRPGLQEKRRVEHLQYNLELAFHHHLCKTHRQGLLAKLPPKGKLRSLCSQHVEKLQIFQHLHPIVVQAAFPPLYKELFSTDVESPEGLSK
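Read-out: Photinus luciferase luminescence; inhibitors lower reporter signal. Insect Schneider cells with Gal4-ROR gamma fusion under metallothionein promoter, UAS reporter; 700 uM final copper sulfate induction, 20 hr, ambient temperature.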
Coupling enz = qHTS Assay for Inhibitors of Fructose-1,6-bisphosphate Aldolase from Giardia Lamblia: Coupling assay counterscreen; activity change, negative = inhibition, % at 58.2 µM, hits read low; coupling enzyme system counterscreen, AmpLite Red fluorescence; 0.67% of 290,000 active; in the data active = activity change below about -30%
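Counterscreen of the coupled detection system alone, without aldolase: glyceraldehyde-3-phosphate coupling enzymes plus AmpLite Red readout. Compounds at 57.5 uM final, 10 min RT preincubation, 20 min RT reaction, fluorescence 525/598 nm.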
TSHR antag = Antagonists of the Thyroid Stimulating Hormone Receptor: HTS campaign; Thyrotropin receptor (Homo sapiens), P16473; TSHR-expressing cells, TSH-stimulated cAMP HTRF, 2 h; hits give low values; activity change, negative = inhibition, % at 11.5 µM; 0.2% of 330,000 active;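 active = activity change below a set negative limit, meaning inhibition stronger than a set level, cut at about -70% in these data; inconclusive = activity change between two set negative limits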
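Competitive HTRF cAMP read-out (cryptate anti-cAMP antibody, cAMP-d2; 30 min, room temperature) in freshly harvested TSHR cells. Compounds added before TSH at EC80 (4nM final), followed by 2 hours' incubation at 37 deg C.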
ELG1 FLuc counter = qHTS screen for small molecules that inhibit ELG1-dependent DNA repair: Hit Confirmation in Cell-Based Luciferin Assay. shares compounds with ELG1 DNA repair. cell-free firefly luciferase luminescence counter-screen, ViewLux. Potency, µM (series often up to 46.1 µM), hits mostly inhibitors. 3% of 350 active
ELG1 Luc conf = HTS assay for small molecules that inhibit ELG1-dependent DNA repair in human embryonic kidney (HEK293T) cells expressing luciferase-tagged ELG1: Hit Confirmation; shares compounds with ELG1 DNA repair; HEK293T ELG1-luciferase levels, luminescence; cells co-treated with 5-fluorouridine; Potency, µM (doses to about 46.1 µM), hits mostly inhibitors; 68% of 670 active; note: nearly all actives have a fitted effect of over 55% in size
ELG1-Luc MMS = inhibits ELG1-dependent repair under MMS stimulation in HEK293T cells; shares compounds with ELG1 DNA repair; HEK293T luciferase-tagged ELG1 level, MMS stimulated; Potency, µM (doses to about 46.1 µM), actives largely listed as inhibitors; 53% of 670 active; AID 624249; note: nearly all actives have a fitted effect of over 60% in size
ELG1 5FU viab = qHTS screen for small molecules that inhibit ELG1-dependent DNA repair: Hit Confirmation with 5FU Viability | cell viability with 5-FU, ELG1-dependent repair | Potency, µM (series often up to 46.1 µM), usual class: cytotoxic | shares compounds with ELG1 DNA repair | 670 tested, under 10 active;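 note: ELG1-luc HEK293T cells cotreated with 5-fluorouridine at 10 µM final; viability measured 16 h after compound addition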
ELG1 MMS viab = qHTS screen for small molecules that inhibit ELG1-dependent DNA repair: Hit Confirmation with MMS Viability; 33% of 670 active; Cell viability with MMS, ELG1-dependent DNA repair; Potency, µM (doses to about 46.1 µM), most hits filed as cytotoxic; shares compounds with ELG1 DNA repair;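 note: ELG1-luc HEK293T cells co-treated with 10 µM MMS; viability read 16 h after compound addition; nearly all actives have a fitted effect of over 60% in size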
Cell viab unstim = qHTS screen for small molecules that inhibit ELG1-dependent DNA repair: Hit Confirmation with Unstimulated Viability Assay. 8% of 900 active. AID 624252, 2012. shares compounds with ELG1 DNA repair. Potency, µM (doses to about 45.9 µM), usual class: cytotoxic. cell viability counter-screen, unstimulated, luminescence;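 note: compound exposure lasted 16 hours before reading; nearly all actives have a fitted effect of over 55% in size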
FLuc enzyme = qHTS screen for small molecules that inhibit ELG1-dependent DNA repair: Hit Confirmation in Biochemical Luciferin Assay. AID 624253, 2012. purified firefly luciferase, luminescence counter-screen. shares compounds with ELG1 DNA repair. 10% of 350 active. Potency, µM (top dose mostly 57.5 µM), most hits filed as inhibitors
Numbers stand for hits; - = inactive; ? = inconclusive; . = no result given; [ ] = remark or other dose. Hits are enriched below; roughly 8% of the tested compounds scored in any of these assays. Unless noted, calls come from the whole dose curve; as a rule, active = well fitted curve in the direction sought with a large enough effect; inconclusive = small, poorly fitted or top-dose-only effect, or another doubt; inactive = no such curve, though single readings can be large; an effect the other way counts as inactive or inconclusive.

SMILES	Gal4-VP16 FLuc	ELG1 DNA repair	RORgamma inh	Coupling enz	TSHR antag	ELG1 Luc conf	ELG1-Luc MMS	ELG1 5FU viab	ELG1 MMS viab	Cell viab unstim	others
COc1ccc2nc(C)cc(SCC(=O)NNC(=O)COc3ccccc3)c2c1	-	-	-	-	-	.	.	.	.	.
CC(C)c1nc2sc3c(=O)n(N)cnc3c2c2c1COC(C)(C)C2	-	-	-	-	-	?	-	?	-	-	ELG1 FLuc counter=-;FLuc enzyme=-
C[C@H](CO)N1C[C@H](C)[C@@H](CN(C)C(=O)Nc2ccc(C(F)(F)F)cc2)Oc2c(NC(=O)CCC(F)(F)F)cccc2C1=O	.	1.83µM	.	.	-	3.53µM	-	?	-	-
CCc1cc(=O)oc2c3c(cc(OCC(=O)NCc4cccnc4)c12)OC(C)(C)CC3	?	3.66µM	-	-	-	?	-	-	-	?
S=C1NCN(Cc2ccccc2)CN1	-	-	-	-	-	.	.	.	.	.
Cc1cc(C(=O)NNC(=S)NCc2ccco2)n(C)n1	-	-	-	-	-	.	.	.	.	.
O=C(NCc1ccco1)C(c1ccccc1)N(CC1CCCO1)C(=O)Cn1nnc2ccccc21 (stereo unspecified)	-	-	-[10 µM]	-	-	.	.	.	.	.
CCN(CC)c1c([N+](=O)[O-])ncn1C	-	-	-	-	-	.	.	.	.	.
CN(Cc1ccccc1)S(=O)(=O)c1ccc(OCC(=O)N2CCC(C(N)=O)CC2)cc1	-	-	-	-	-	.	.	.	.	.
c1ccc(CCc2nn3c(-c4ccncc4)nnc3s2)cc1	-	2.59µM	-	-	-	4.99µM	?	-	-	-
O=c1c2cc(N3CCOCC3)ccc2[nH]c(=S)n1Cc1ccccc1Cl	?	?	?	-	-	.	.	.	.	.
CC(=O)Nc1ccc(SCC(=O)c2cc(C)n(Cc3cccs3)c2C)cc1	?	?	-	-	-	.	.	.	.	?	ELG1 FLuc counter=?;FLuc enzyme=13µM
CC(C)NC(=O)Nc1cccc2c1O[C@H](CN(C)C(=O)Nc1ccc(C(F)(F)F)cc1)[C@@H](C)CN([C@H](C)CO)C2=O	.	1.3µM	.	.	-	2.23µM	-	?	-	-
COc1ccccc1NC(=O)Nc1nc(CC(=O)Nc2ccc(F)c(F)c2)cs1	.	4.61µM	.	.	-	22.3µM	-	-	-	?
CC1(C)Cc2nc3nc(SCC(=O)NCCc4ccccc4)n(-c4ccccc4)c(=O)c3cc2CO1	-	4.61µM	-	-	-	?	-	?	-	?
CCN(c1ccccc1)S(=O)(=O)c1ccc2c(c1)N(C(C)=O)CCS2	-	-	-	-	-	.	.	.	.	.
CCCc1cc(=O)[nH]c(SCC(=O)NC(=O)NC2CCCC2)n1	.	-	.	.	-	.	.	.	.	.
CC(CC(=O)N1CCN(S(=O)(=O)c2ccc([N+](=O)[O-])cc2)CC1)c1ccccc1 (stereo unspecified)	.	-	.	.	-	.	.	.	.	.
CCc1nnc(NC(=O)CCC(=O)NC2CCCC2)s1	-	-	-	.	-	.	.	.	.	.
N#CC1(N2CCN(C(=O)c3ccccc3)CC2)CCCCC1	-	-	-	-	-	.	.	.	.	.
COc1cccc(-c2nc(-c3ccccn3)no2)c1OC	-	?	-	-	-	.	.	.	.	.
Cc1nn(-c2ccccc2)c2c1C(O)n1c(nc3ccccc31)S2 (stereo unspecified)	-	2.59µM	-	-	-	15.8µM	11.2µM	?	25µM	?
CCOc1ccc(C(C(=O)NC2CCCC2)N(C(=O)c2snc(C(N)=O)c2N)c2cccc(O)c2)cc1 (stereo unspecified)	-	4.61µM	-	-	-	1.99µM	?	?	-	?
COc1cccc(CNC(=O)c2ccc(NC(=O)CC3SC(N4CCCC4)=NC3=O)cc2)c1 (stereo unspecified)	.	-	.	.	-	.	.	.	.	.
Cn1c2cc(B(O)O)sc2c2cnn(Cc3c(F)cccc3F)c(=O)c21	.	.	.	.	-	.	.	.	.	.
SMILES	Gal4-VP16 FLuc	ELG1 DNA repair	RORgamma inh	Coupling enz	TSHR antag	ELG1 Luc conf	ELG1-Luc MMS	ELG1 5FU viab	ELG1 MMS viab	Cell viab unstim	others
O=[N+]([O-])c1ccc2ncnc(N3CCN(Cc4ccc5c(c4)OCO5)CC3)c2c1	?	2.06µM	?	-	-	4.99µM	12.5µM	-	25µM	?
Cc1cc(C)c(C#N)c(SCC(=O)Nc2cc(C)on2)n1	.	?	.	.	-	.	.	.	.	-
Cc1ccc2oc(C(F)(F)C(F)F)cc(=O)c2c1	-	-	-	-	-	.	.	.	.	.
CC1CC(C)CN(S(=O)(=O)c2ccc(C(=O)NNC(=O)c3ccccc3F)cc2)C1 (stereo unspecified)	.	-	.	.	-	.	.	.	.	.
CC(C)(C)C(=O)Nc1cccc(-c2nnc(-c3cccc(NC(=O)C(C)(C)C)c3)o2)c1	?	4.61µM	?	-	-	7.91µM	?	-	-	?
Cc1nn(-c2ccccc2)c(N2CCCC2)c1/C=N/n1cnc2scc(-c3ccccc3)c2c1=O	-	13µM	-	-	-	4.45µM	?	-	-	?	ELG1 FLuc counter=-;FLuc enzyme=-

Assay outcomes from PubChem BioAssay.
